Measured values taken from PubChem BioAssay AID1159580 (chemical genetic matrix, 2015).
In all, about 5,500 compounds went through this assay and about 2,000 (36%) were called active. About 18% were inconclusive and are not listed. Cut-off read from the data, not from the text of the source: active = normalized growth mostly below about 0.91 (no sharp cut-off); inconclusive = no clear call, values can overlap the other calls; inactive = mostly above about 0.92. Some of the results follow.

Test: chemical genetic growth profiling, strain panel (AID 1159580);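 note: tested at 20 µM; growth read once vehicle control cultures reached saturation at 30 °C; 1 = growth at the plate median or of vehicle wells; lower values mean less growth of the strain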
Conditions: growth OD

Measured: normalized growth

Cc1cc(=O)oc2c(O)c(O)ccc12
inactive: S. cerevisiae deletion strains, locus YJR043C, strain POL32, active compounds read low 1 | S. cerevisiae deletion strains, locus YJR066W, strain TOR1, active compounds read low 0.94 | S. cerevisiae deletion strains, locus YJR075W, strain HOC1, active compounds read low 1.02 | S. cerevisiae deletion strains, locus YKL009W, strain mrt4, active compounds read low 0.979 | S. cerevisiae deletion strains, locus YKL068W, active compounds read low 1 | S. cerevisiae deletion strains, locus YKL085W, strain MDH1 (second series), active compounds read low 0.99 | S. cerevisiae deletion strains, locus YKL085W, strain MDH1, active compounds read low 0.99 | S. cerevisiae deletion strains, locus YKL160W, strain elf1, active compounds read low 0.992 | S. cerevisiae deletion strains, locus YKR001C, strain vps1, active compounds read low 0.99 | S. cerevisiae deletion strains, locus YKR026C, strain gcn3, active compounds read low 0.963 | S. cerevisiae deletion strains, locus YKR091W, strain srl3, active compounds read low 0.974 | S. cerevisiae deletion strains, locus YLL001W, strain dnm1, active compounds read low 0.956 | S. cerevisiae deletion strains, locus YLL026W, active compounds read low 0.975 | S. cerevisiae deletion strains, locus YLL041C, strain sdh2, active compounds read low 0.993 | S. cerevisiae deletion strains, locus YLR027C, strain aat2, active compounds read low 0.968 | S. cerevisiae deletion strains, locus YLR039C, strain RIC1, active compounds read low 0.953 | S. cerevisiae deletion strains, locus YLR058C, strain SHM2, active compounds read low 1.02 | S. cerevisiae deletion strains, locus YLR102C, strain apc9, active compounds read low 1.01 | S. cerevisiae deletion strains, locus YLR113W, strain HOG1, active compounds read low 0.981 | S. cerevisiae deletion strains, locus YLR221C, strain rsa3, active compounds read low 0.995 | S. cerevisiae deletion strains, locus YLR258W, strain gsy2, active compounds read low 0.986 | S. cerevisiae deletion strains, locus YLR262C, strain YPT6 (second series), active compounds read low 0.93 | S. cerevisiae deletion strains, locus YLR262C, strain YPT6, active compounds read low 0.923 | S. cerevisiae deletion strains, locus YLR268W, strain sec22, active compounds read low 0.992 | S. cerevisiae deletion strains, locus YLR320W, strain mms22, active compounds read low 0.993 | S. cerevisiae deletion strains, locus YLR330W, strain CHS5, active compounds read low 1.02 | S. cerevisiae deletion strains, locus YLR342W, strain FKS1 (second series), active compounds read low 0.996 | S. cerevisiae deletion strains, locus YLR342W, strain FKS1, active compounds read low 0.971 | S. cerevisiae deletion strains, locus YLR357W, strain rsc2, active compounds read low 0.952 | S. cerevisiae deletion strains, locus YLR370C, strain arc18, active compounds read low 0.958 | S. cerevisiae deletion strains, locus YLR371W, strain rom2, active compounds read low 1 | S. cerevisiae deletion strains, locus YLR384C, strain iki3, active compounds read low 0.954 | S. cerevisiae deletion strains, locus YLR418C, strain cdc73, active compounds read low 1.03 | S. cerevisiae deletion strains, locus YML016C, strain PPZ1, active compounds read low 1.01 | S. cerevisiae deletion strains, locus YML032C, strain rad52, active compounds read low 0.997 | S. cerevisiae deletion strains, locus YML120C, strain ndi1, active compounds read low 0.974 | S. cerevisiae deletion strains, locus YML124C, strain tub3, active compounds read low 1 | S. cerevisiae deletion strains, locus YMR058W, strain fet3, active compounds read low 0.964 | S. cerevisiae deletion strains, locus YMR078C, strain ctf18, active compounds read low 0.976 | S. cerevisiae deletion strains, locus YMR125W, strain sto1, active compounds read low 0.944 | S. cerevisiae deletion strains, locus YMR129W, active compounds read low 0.976 | S. cerevisiae deletion strains, locus YMR205C, strain PFK2, active compounds read low 0.96 | S. cerevisiae deletion strains, locus YMR223W, strain ubp8, active compounds read low 1.02 | S. cerevisiae deletion strains, locus YMR231W, strain pep5, active compounds read low 0.967 | S. cerevisiae deletion strains, locus YMR263W, strain SAP30, active compounds read low 1 | S. cerevisiae deletion strains, locus YMR307W, strain GAS1, active compounds read low 0.965 | S. cerevisiae deletion strains, locus YNL067W, strain RPL9B, active compounds read low 1.01 | S. cerevisiae deletion strains, locus YNL071W, strain lat1, active compounds read low 0.983 | S. cerevisiae deletion strains, locus YNL153C, strain GIM3, active compounds read low 1 | S. cerevisiae deletion strains, locus YNL183C, strain NPR1, active compounds read low 0.931 | S. cerevisiae deletion strains, locus YNL209W, strain ssb2, active compounds read low 0.977 | S. cerevisiae deletion strains, locus YNL233W, strain BNI4, active compounds read low 1.01 | S. cerevisiae deletion strains, locus YNL248C, strain rpa49, active compounds read low 1.01 | S. cerevisiae deletion strains, locus YNL250W, strain rad50, active compounds read low 0.991 | S. cerevisiae deletion strains, locus YNL271C, strain bni1, active compounds read low 1.01 | S. cerevisiae deletion strains, locus YNL298W, strain CLA4, active compounds read low 0.991 | S. cerevisiae deletion strains, locus YNL307C, strain MCK1, active compounds read low 1.03 | S. cerevisiae deletion strains, locus YNL322C, strain KRE1 (second series), active compounds read low 0.968 | S. cerevisiae deletion strains, locus YNR049C, strain mso1, active compounds read low 0.959 | S. cerevisiae deletion strains, locus YNR052C, strain pop2, active compounds read low 0.984 | S. cerevisiae deletion strains, locus YOL006C, strain TOP1, active compounds read low 1.14 | S. cerevisiae deletion strains, locus YOL012C, strain htz1 0.856 | S. cerevisiae deletion strains, locus YOL147C, strain pex11, active compounds read low 1.01 | S. cerevisiae deletion strains, locus YOR001W, strain rrp6, active compounds read low 0.988 | S. cerevisiae deletion strains, locus YOR061W, strain CKA2, active compounds read low 0.999 | S. cerevisiae deletion strains, locus YOR069W, strain VPS5, active compounds read low 1.01 | S. cerevisiae deletion strains, locus YOR070C, strain gyp1, active compounds read low 0.975 | S. cerevisiae deletion strains, locus YOR080W, strain dia2, active compounds read low 0.984 | S. cerevisiae deletion strains, locus YOR083W, strain WHI5, active compounds read low 1 | S. cerevisiae deletion strains, locus YOR106W, strain vam3, active compounds read low 0.926 | S. cerevisiae deletion strains, locus YOR136W, strain idh2, active compounds read low 1.01 | S. cerevisiae deletion strains, locus YOR144C, strain elg1, active compounds read low 0.993 | S. cerevisiae deletion strains, locus YOR184W, strain ser1, active compounds read low 1.01 | S. cerevisiae deletion strains, locus YOR231W, strain MKK1, active compounds read low 0.983 | S. cerevisiae deletion strains, locus YOR265W, strain rbl2, active compounds read low 0.991 | S. cerevisiae deletion strains, locus YOR270C, strain vph1, active compounds read low 0.864 | S. cerevisiae deletion strains, locus YOR290C, strain snf2, active compounds read low 0.962 | S. cerevisiae deletion strains, locus YOR316C, strain cot1, active compounds read low 1 | S. cerevisiae deletion strains, locus YPL051W, strain arl3, active compounds read low 0.995 | S. cerevisiae deletion strains, locus YPL078C, strain atp4, active compounds read low 0.981 | S. cerevisiae deletion strains, locus YPL106C, strain sse1, active compounds read low 0.906 | S. cerevisiae deletion strains, locus YPL240C, strain hsp82, active compounds read low 0.999 | S. cerevisiae deletion strains, locus YPL256C, strain CLN2, active compounds read low 0.971 | S. cerevisiae deletion strains, locus YPR119W, strain clb2, active compounds read low 0.985 | S. cerevisiae deletion strains, locus YPR141C, strain kar3, active compounds read low 1 | S. cerevisiae deletion strains, locus YPR163C, strain tif3, active compounds read low 0.99 | S. cerevisiae deletion strains, locus YPR167C, strain met16, active compounds read low 1.02 | S. cerevisiae deletion strains, strain wtn01, active compounds read low 0.997 | S. cerevisiae strains, strain wild type, active compounds read low 1
